Assay results published in the supplement of paper PMC10849652.
Targets with a hit are over-represented here; the source holds about 7,900 in all. About 0.6% of all pairs of compound and target were hits. Values without a mark were called inactive.

How the values were obtained:
Experiment in all cases: log2 fold change, soluble protein after heating vs DMSO (PISA); higher = thermal stabilisation; K562 cells, 10 uM, 30 min; active = over 0.2 and 3.5 SD of the protein, either way, in both replicates (recomputed)
IRAK-1-4 Inhibitor I = compound: C1COCCN1CCN2C3=CC=CC=C3N=C2NC(=O)C4=CC(=CC=C4)[N+](=O)[O-] [IRAK-1-4 Inhibitor I]
Outline: (§1)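 For each measurement, 10 μM compound was applied for 30 min to K562 cells at 2×10^6 cells/mL. Aliquots were heated for 3 min across 48°C-58°C, pooled, and extracted in PBS with 0.5% NP-40 at 4°C; the supernatant after 21,000xg for 90 min was soluble protein. This was quantified by TMTpro 16plex LC-MS/MS with channel sums equalised, and thermal stability was reported relative to control samples from duplicates, on a log2 fold-change scale.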

ibrutinib = compound: C=CC(=O)N1CCC[C@@H](n2nc(-c3ccc(Oc4ccccc4)cc3)c3c(N)ncnc32)C1 [ibrutinib]
Outline: as §1

[1] = compound: CC(=O)c1cnc2ccc(-c3cc(Cl)c(O)c(Cl)c3)nc2c1N[C@H]1CC[C@H](CN(C)C)CC1
Outline: as §1

ralimetinib = compound: CC(C)(C)Cn1c(N)nc2ccc(-c3[nH]c(C(C)(C)C)nc3-c3ccc(F)cc3)nc21 [ralimetinib]
Outline: as §1

[2] = compound: CC(C)(O)CC(=O)NCCn1ccc2ncnc(Nc3ccc(Oc4cccc(C(F)(F)F)c4)c(Cl)c3)c21
Outline: as §1

[3] = compound: CC(C)C1=C2N=C(C=C(N2N=C1)NCC3=CC=CC=C3)NCCCCCCN
Outline: as §1

[4] = compound: CC(C)C[C@@H](C=O)NC(=O)[C@H](CC(C)C)NC(=O)[C@H](CC(C)C)NC(=O)OCc1ccccc1
Outline: as §1

pinometostat = compound: CC(C)N(C[C@H]1O[C@@H](n2cnc3c(N)ncnc32)[C@H](O)[C@@H]1O)[C@H]1C[C@@H](CCc2nc3cc(C(C)(C)C)ccc3[nH]2)C1 [pinometostat]
Outline: as §1

[5] = compound: CC1=C(C(CC(=O)N1)C2=CC=C(C=C2)C(F)(F)F)C(=O)NC3=C(C=C4C(=C3)C=NN4)F
Outline: as §1

[6] = compound: CC1=C(C2=C(C=C1)C(=O)C3=CC=CC=C3N2CCCN)C
Outline: as §1

[7] = compound: CC1=C(C=C(C=C1)NC(=O)C2=CC(=CC=C2)C(C)(C)C#N)NC3=CC4=C(C=C3)N=CN(C4=O)C
Outline: as §1

[8] = compound: CC1=C(C=C(C=C1)NC(=O)C2=CC(=CC=C2)N(C)C)NC(=O)C3=CC=C(C=C3)O
Outline: as §1

[9] = compound: CC1=NC(=CC=C1)C2=C(N=C(N2)C(C)(C)C)C3=CC4=NC=CN=C4C=C3
Outline: as §1

Nexturastat A = compound: CCCCN(Cc1ccc(C(=O)NO)cc1)C(=O)Nc1ccccc1 [Nexturastat A]
Outline: as §1

vemurafenib = compound: CCCS(=O)(=O)Nc1ccc(F)c(C(=O)c2c[nH]c3ncc(-c4ccc(Cl)cc4)cc23)c1F [vemurafenib]
Outline: as §1

[10] = compound: CCCc1cc(C)[nH]c(=O)c1CNC(=O)c1cc(-c2ccnc(N3CCN(C)CC3)c2)cc2c1cnn2C(C)C
Outline: as §1

givinostat = compound: CCN(CC)Cc1ccc2cc(COC(=O)Nc3ccc(C(=O)NO)cc3)ccc2c1 [givinostat]
Outline: as §1

barasertib = compound: CCN(CCCOc1ccc2c(Nc3cc(CC(=O)Nc4cccc(F)c4)[nH]n3)ncnc2c1)CCOP(=O)(O)O [barasertib]
Outline: as §1

[11] = compound: CC1=CC=C(C=C1)SC2=C3C=C(SC3=CN=C2)C(=O)N
Outline: as §1

[12] = compound: CCCS(=O)(=O)Nc1ccc(F)c(C(=O)c2c[nH]c3ncc(Cl)cc23)c1F
Outline: as §1

UniProt Q969N2, sequence (Q969N2 whole entry, looked up): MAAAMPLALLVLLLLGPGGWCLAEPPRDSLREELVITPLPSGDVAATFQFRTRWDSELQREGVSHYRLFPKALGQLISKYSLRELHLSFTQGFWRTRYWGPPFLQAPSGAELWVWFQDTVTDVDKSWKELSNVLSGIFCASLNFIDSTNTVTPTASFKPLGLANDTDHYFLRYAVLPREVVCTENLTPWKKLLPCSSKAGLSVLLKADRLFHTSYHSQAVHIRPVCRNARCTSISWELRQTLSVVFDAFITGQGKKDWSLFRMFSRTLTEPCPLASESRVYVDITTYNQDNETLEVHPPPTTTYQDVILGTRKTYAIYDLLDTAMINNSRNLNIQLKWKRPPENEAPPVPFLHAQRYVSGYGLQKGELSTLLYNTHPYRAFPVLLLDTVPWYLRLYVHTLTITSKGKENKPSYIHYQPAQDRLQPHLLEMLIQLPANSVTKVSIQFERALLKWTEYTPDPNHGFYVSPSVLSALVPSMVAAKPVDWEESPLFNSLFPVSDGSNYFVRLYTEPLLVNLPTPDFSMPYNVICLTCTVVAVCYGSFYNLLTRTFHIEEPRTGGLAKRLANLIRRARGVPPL
UniProt P09884, sequence (P09884 whole entry, looked up): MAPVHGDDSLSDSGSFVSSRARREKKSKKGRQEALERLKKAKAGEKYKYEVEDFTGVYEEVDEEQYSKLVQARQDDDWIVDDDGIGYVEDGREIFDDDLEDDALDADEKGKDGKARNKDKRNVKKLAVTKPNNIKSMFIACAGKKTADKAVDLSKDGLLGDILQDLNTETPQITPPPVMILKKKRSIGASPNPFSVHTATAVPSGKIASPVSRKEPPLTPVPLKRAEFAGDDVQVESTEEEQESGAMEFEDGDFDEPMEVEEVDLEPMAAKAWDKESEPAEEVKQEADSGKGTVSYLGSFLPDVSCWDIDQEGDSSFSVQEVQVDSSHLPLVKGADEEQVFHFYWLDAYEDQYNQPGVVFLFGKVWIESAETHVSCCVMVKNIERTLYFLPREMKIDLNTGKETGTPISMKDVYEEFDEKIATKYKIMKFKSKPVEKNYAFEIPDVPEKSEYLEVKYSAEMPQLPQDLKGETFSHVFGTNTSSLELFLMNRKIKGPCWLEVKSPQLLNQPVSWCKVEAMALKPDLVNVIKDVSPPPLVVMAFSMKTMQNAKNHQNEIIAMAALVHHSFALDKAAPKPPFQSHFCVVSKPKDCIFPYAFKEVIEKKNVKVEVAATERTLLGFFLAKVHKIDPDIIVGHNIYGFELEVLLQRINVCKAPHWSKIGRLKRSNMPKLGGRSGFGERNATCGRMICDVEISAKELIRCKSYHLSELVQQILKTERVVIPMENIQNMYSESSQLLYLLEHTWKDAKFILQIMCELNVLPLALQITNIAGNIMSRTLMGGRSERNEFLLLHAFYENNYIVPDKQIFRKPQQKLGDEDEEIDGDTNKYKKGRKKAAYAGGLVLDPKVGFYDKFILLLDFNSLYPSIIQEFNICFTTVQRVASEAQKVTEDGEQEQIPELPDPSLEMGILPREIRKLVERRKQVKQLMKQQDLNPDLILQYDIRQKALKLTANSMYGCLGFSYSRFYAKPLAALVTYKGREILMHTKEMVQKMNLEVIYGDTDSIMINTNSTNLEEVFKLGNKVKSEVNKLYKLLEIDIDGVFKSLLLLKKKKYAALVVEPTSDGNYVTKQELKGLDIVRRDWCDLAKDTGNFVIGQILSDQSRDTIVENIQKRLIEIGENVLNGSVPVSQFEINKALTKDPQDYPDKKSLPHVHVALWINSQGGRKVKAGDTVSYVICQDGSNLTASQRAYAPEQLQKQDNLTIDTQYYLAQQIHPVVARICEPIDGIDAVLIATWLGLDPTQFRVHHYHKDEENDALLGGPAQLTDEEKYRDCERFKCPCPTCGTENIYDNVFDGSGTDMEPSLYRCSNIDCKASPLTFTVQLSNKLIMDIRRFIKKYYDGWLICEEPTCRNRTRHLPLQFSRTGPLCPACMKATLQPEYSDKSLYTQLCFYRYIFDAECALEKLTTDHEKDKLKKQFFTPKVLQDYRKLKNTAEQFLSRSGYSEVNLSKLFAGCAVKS
UniProt Q86TB9, sequence (Q86TB9 whole entry, looked up): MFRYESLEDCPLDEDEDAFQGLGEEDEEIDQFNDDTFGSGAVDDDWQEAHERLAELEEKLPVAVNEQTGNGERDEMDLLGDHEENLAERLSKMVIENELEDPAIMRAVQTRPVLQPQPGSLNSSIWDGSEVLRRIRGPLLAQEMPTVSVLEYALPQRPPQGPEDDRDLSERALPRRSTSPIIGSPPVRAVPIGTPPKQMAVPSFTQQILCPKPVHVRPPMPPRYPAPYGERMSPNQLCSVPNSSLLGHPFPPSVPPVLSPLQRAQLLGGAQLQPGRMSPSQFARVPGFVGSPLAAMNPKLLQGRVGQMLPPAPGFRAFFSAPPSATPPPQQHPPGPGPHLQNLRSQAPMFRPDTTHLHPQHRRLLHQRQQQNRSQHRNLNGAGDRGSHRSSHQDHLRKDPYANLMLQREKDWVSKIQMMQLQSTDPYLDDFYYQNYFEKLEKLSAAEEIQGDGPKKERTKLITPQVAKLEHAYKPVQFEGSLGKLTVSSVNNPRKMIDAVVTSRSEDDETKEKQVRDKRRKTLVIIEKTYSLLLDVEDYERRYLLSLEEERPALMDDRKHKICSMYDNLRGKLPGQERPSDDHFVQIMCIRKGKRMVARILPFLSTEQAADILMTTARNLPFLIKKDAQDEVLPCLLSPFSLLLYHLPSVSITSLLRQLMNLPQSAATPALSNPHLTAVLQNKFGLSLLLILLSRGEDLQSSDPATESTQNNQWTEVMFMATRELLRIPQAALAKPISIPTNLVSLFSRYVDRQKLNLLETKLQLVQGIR
UniProt Q14442, sequence (Q14442 whole entry, looked up): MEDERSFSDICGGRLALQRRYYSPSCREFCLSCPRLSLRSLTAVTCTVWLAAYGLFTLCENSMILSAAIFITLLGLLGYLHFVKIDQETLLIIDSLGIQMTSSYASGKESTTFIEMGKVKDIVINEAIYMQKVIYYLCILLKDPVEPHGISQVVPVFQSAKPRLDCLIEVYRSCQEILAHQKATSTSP
UniProt O94913, sequence (O94913 whole entry, looked up): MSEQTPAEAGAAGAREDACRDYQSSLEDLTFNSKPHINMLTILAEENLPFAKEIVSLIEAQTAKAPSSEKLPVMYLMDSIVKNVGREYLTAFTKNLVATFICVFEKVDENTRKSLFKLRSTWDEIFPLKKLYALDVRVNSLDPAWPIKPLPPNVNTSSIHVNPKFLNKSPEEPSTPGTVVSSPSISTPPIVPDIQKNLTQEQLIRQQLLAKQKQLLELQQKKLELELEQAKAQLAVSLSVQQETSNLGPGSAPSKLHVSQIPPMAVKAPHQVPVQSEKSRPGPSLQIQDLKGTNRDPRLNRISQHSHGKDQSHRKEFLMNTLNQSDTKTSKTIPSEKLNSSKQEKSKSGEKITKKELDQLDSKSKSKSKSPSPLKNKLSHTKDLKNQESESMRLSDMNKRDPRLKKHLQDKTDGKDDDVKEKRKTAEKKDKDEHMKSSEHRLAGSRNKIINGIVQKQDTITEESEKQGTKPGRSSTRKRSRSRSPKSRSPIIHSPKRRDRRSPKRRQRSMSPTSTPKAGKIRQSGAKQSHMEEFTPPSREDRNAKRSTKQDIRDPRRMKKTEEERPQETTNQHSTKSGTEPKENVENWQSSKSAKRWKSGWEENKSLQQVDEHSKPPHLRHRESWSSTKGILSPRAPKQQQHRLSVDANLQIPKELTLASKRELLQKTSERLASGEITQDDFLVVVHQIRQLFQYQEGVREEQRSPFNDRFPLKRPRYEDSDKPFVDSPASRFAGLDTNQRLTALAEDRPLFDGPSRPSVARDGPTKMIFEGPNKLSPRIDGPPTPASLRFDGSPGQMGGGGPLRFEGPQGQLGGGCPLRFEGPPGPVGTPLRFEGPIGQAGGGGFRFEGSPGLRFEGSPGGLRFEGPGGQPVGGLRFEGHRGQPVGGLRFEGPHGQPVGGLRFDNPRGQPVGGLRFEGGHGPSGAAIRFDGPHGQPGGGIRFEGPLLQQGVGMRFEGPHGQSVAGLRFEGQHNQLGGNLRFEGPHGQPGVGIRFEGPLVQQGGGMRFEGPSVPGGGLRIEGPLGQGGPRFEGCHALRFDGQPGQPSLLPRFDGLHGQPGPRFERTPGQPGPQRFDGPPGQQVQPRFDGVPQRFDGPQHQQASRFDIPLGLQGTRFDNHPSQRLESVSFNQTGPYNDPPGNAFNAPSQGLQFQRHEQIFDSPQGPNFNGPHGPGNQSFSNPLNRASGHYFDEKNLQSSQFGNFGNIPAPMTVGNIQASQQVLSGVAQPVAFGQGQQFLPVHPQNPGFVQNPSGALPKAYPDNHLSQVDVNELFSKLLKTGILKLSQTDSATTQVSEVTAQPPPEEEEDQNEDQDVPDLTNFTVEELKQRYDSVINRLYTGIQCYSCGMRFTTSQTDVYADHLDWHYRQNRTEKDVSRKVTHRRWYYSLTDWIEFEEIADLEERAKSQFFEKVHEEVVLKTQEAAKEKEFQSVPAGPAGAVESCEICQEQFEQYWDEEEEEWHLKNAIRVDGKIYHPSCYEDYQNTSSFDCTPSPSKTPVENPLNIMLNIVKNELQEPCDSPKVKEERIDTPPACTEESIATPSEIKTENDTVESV
UniProt Q86TP1, sequence (Q86TP1 whole entry, looked up): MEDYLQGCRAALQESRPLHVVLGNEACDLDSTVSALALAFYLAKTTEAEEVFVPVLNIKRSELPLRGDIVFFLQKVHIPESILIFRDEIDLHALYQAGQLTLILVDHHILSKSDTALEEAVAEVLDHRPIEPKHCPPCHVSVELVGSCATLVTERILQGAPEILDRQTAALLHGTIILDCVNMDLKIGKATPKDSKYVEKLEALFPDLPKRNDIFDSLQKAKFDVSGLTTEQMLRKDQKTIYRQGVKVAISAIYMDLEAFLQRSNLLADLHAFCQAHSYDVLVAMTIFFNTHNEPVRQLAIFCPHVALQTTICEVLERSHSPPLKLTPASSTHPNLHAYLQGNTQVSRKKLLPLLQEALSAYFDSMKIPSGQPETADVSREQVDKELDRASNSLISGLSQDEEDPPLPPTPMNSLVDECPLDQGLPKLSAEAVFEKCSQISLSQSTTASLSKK

Row | Target | log2 fold change (IRAK-1-4 Inhibitor I) | log2 fold change (ibrutinib) | log2 fold change [1] | log2 fold change (ralimetinib) | log2 fold change [2] | log2 fold change [3] | log2 fold change [4] | log2 fold change (pinometostat) | log2 fold change [5] | log2 fold change [6] | log2 fold change [7] | log2 fold change [8] | log2 fold change [9] | log2 fold change (Nexturastat A) | log2 fold change (vemurafenib) | log2 fold change [10] | log2 fold change (givinostat) | log2 fold change (barasertib) | log2 fold change [11] | log2 fold change [12]
1 | PRG4 (UniProt Q92954) | -0.072 | -0.005 | 0 | 0.011 | 0.059 | 0.29 | 0.054 | -0.068 | 0.039 | -0.127 | -0.099 | 0.034 | 0.106 | -0.007 | 0.008 | -0.069 | 0.102 | -0.023 |  | 
2 | PARP1 (UniProt P09874) | -0.068 | -0.027 | -0.052 | 0.039 | 0.108 | -0.068 | 0.018 | -0.009 | -0.004 | 0.578 (active) | 0.116 | -0.149 | 0.107 | -0.13 | 0.112 | 0.555 (active) | 0.045 | 0.122 | 0.071 | 0.145
3 | PRUNE1 (UniProt Q86TP1) | 0.049 | -0.058 | 0.012 | 0.017 | -0.037 | -0.129 | 0.04 | 0.08 | -0.019 | -0.021 | 0.056 | -0.014 | -0.028 | 0.161 | 0.129 | 0.022 | 0.056 | 0.105 | -0.005 | 0.036
4 | POM121 (UniProt Q96HA1) | -0.022 | 0.005 | -0.164 | 0.083 | 0.016 | -0.241 | 0.178 | 0.065 | -0.042 | -0.057 | -0.045 | -0.032 | -0.074 | 0.117 | -0.039 |  | 0.119 | 0.111 | -0.056 | 0.007
5 | POLR2E (UniProt P19388) | -0.106 | -0.012 | 0.218 | -0.041 | -0.061 | 0.081 | 0.065 | 0.108 | -0.055 | -0.014 |  | -0.094 | -0.091 | 0.005 | 0.031 | 0.099 | -0.007 | -0.03 | 0 | 0.018
6 | PIGT (UniProt Q969N2) | -0.016 | 0.01 | -0.009 | 0.022 | -0.067 | -0.089 | 0.002 | 0.045 | 0.018 | 0.01 | -0.001 | -0.005 | -0.016 | 0.031 | -0.008 | 0.027 | -0.033 | 0.004 | 0.02 | 0.009
7 | PCYT1A (UniProt P49585) | 0.081 | -0.032 | -0.007 | -0.072 | -0.019 | -0.163 | 0.084 | -0.005 | 0.116 | -0.137 | -0.049 | -0.038 | 0.035 | -0.034 | 0.052 | -0.092 | -0.024 | 0.044 | -0.045 | 0.043
8 | PRMT7 (UniProt Q9NVM4) | 0.044 | -0.061 | -0.004 | -0.005 | 0.048 | -0.329 (active) | -0.033 | 0.074 | -0.022 | -0.065 | 0.056 | -0.197 | -0.055 | -0.003 | -0.03 | -0.014 | 0.042 | 0.023 | 0.065 | 0.145
9 | PCF11 (UniProt O94913) | 0.002 | -0.255 | -0.093 | -0.104 |  |  | -0.083 | -0.058 |  |  |  | 0.045 | -0.018 |  | -0.058 | -0.3 |  | -0.168 | 0.019 | 0.006
10 | PNPLA4 (UniProt P41247) | -0.094 | 0.012 | 0.005 | -0.022 |  | 0.115 | 0.209 | 0.049 | 0.054 | -0.025 | 0.418 | -0.04 | 0.273 |  | -0.093 | -0.277 | 1.1 (active) | 0.042 | 0.409 | -0.025
11 | PIGH (UniProt Q14442) | -0.207 | 0.022 | -0.004 | -0.017 | 0.023 | 0.014 | -0.004 | 0.139 |  | 0.096 |  | 0.001 | 0 | 0.141 | 0 | -0.069 | -0.011 | -0.219 | 0.027 | -0.025
12 | PHKA1 (UniProt P46020) | -0.043 | -0.001 | 0.306 | -0.03 | -0.161 | 0.011 | 0.195 | -0.023 | 0.118 | 0.022 | -0.027 | -0.155 | -0.033 | 0.047 |  | 0.076 | -0.024 | -0.133 | -0.062 | 0.019
13 | PATL1 (UniProt Q86TB9) | -0.026 | -0.173 | -0.312 | 0.079 | -0.024 | -0.298 | 0.033 | 0.143 |  | 0.038 | 0.038 | 0.031 | -0.064 | 0.123 | -0.118 | 0.1 | 0.039 | 0.014 | -0.025 | 0.005
14 | PTTG1IP (UniProt P53801) | -0.122 | 0.028 | -0.004 |  | -0.031 | 0.029 |  | 0.028 | 0.084 | -0.119 | 0.122 |  | -0.062 | -0.024 | -0.059 | 0.008 | -0.124 | -0.025 | -0.107 | 0.02
15 | PNN (UniProt Q9H307) | 0.051 | -0.047 | -0.134 | 0.032 | 0.004 | -0.146 | 0.145 | 0.124 | 0.056 |  | -0.101 | 0.084 | 0.011 | 0.03 |  | 0.004 | 0.121 | 0.027 | 0.003 | 0.04
16 | PDE4A (UniProt P27815) | 0 | 0.249 | 0.077 | -0.056 | 0.106 | 0.029 | 0.04 | 0.019 |  | -0.077 |  | -0.028 | 0.062 | 0.061 | 0.006 |  | 0.015 | 0.049 | -0.047 | 0.024
17 | POLA1 (UniProt P09884) | -0.034 | -0.06 | -0.02 | -0.018 | -0.066 | -0.151 | 0.005 | -0.027 | -0.044 | -0.066 | -0.001 | -0.029 | 0.052 | -0.064 | 0.064 | 0.024 | 0.093 | 0.098 | -0.003 | 0.053
